Structures are written as SMILES. Screen size: about 94,000 compounds; about 410 (0.44%) were called active. This is one part of a sample in which actives are shown more often than they occur.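 Rule for the calls: active = inhibition above about 30% together with a positive call from visual inspection of the well image (limit read from the data); inconclusive = inhibition above a set limit but visual check negative; inactive = inhibition not above a set limit, visual check negative.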

In general, inhibition refers to the relative decrease from the control value, in per cent.

This assay in a line: inhibitors of IL-1B driven NFkB p65 nuclear import, primary screen, imaging, HUVEC, IL-1B stimulus, high-content imaging (AID 796).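 Note: nuclear over cytoplasmic p65 intensity ratio measured by imaging; 0% = IL-1B stimulated DMSO wells and 100% = unstimulated DMSO wells.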 Conditions: HUVEC IL-1B NFkB p65 nuclear translocation imaging; at 2 µM; stronger effect = higher value.
As to `Cc1ccc(S(=O)(=O)N(C)C2(C)CCS(=O)(=O)C2)cc1` (stereo unspecified), the inhibition is -19.1% (inactive).

Turning to `N#Cc1ccc(-c2ccc(F)cc2)nc1Sc1ccccc1`, the inhibition was 0% (inactive).

Turning to `CCCCOc1ccc(C(=O)NCc2ccncc2)cc1`, the inhibition was -7.4% (inactive). Take `CC(C)n1c(-c2cccs2)nc2ccccc21`: the inhibition is -4.4% (inactive). Take `COc1ccc(S(=O)(=O)Nc2ccc3c(c2)OCO3)cc1Cl`: the inhibition was 96.2% (active). Take `CC(=O)Nc1ccc(C(=O)CSc2nnc(Cc3ccccc3)o2)cc1`: the inhibition was -5.2% (inactive).

For `Cn1c(CC(=O)Nc2ccccc2)nnc1SCC(=O)c1ccccc1`, the inhibition was 92% (active).

Consider `CN(CC(=O)Nc1cccc2c1CCCC2)S(=O)(=O)c1ccc(Cl)cc1`, for which the inhibition was 8.4% (inactive). In the case of `Cc1ccc(/C=N/NC(=O)C(NC(=O)c2ccccc2)c2n[nH]c(=O)c3ccccc23)cc1` (stereo unspecified), the inhibition was -3.6% (inactive). Turning to `CC(C)C(NS(=O)(=O)c1cccs1)C(=O)Nc1nc(C(C)(C)C)cs1` (stereo unspecified), the inhibition is 1.6% (inactive).

In the case of `O=C(Nc1nnc(CCOCCOCCc2nnc(NC(=O)c3ccco3)s2)s1)c1ccco1`, the inhibition was 2.1% (inactive).

In the case of `COc1ccc(C(=O)c2c(C)oc3cc([N+](=O)[O-])c(O)c([N+](=O)[O-])c23)cc1`, the inhibition was -48.7% (inactive). Under `c1ccc2c(C[n+]3csc4ccccc43)cccc2c1` stands -13.2% (inactive); under `COc1ccc(OCC(=O)N2CCN(C(=O)COc3ccccc3)CC2)cc1`, -0.4% (inactive); under `CC(C)(CNCC(O)c1ccccc1)N1CCOCC1` (stereo unspecified), -8.1% (inactive).

As to `Cc1cccc(-n2nc3c(c2NC(=O)c2ccc(Br)o2)CSC3)c1C`, the inhibition was 0% (inactive). With `O=C1NC(c2cc3c(cc2Cl)OCO3)Oc2ccccc21` (stereo unspecified), the inhibition was -2.5% (inactive). Regarding `O=C(CSc1nc(C2CC2)nc2ccccc12)Nc1ccc2c(c1)OCCO2`, the inhibition is 4.6% (inactive). Consider `COc1ccc(CNCCCO)cc1OC`, for which the inhibition was 2.4% (inactive).

Take `Cc1ccc(C(=O)/C=C/c2c(C)nn(-c3ccccc3)c2Cl)cc1`: the inhibition is 15.3% (inactive). `CCOCc1nnc(NC(=O)CSc2ccc(C)cc2)s1`: the inhibition was 3.5% (inactive).

Regarding `COC(=O)Nc1c(C)n(C)n(-c2ccccc2)c1=O`, the inhibition was -18.8% (inactive). Under `Cc1ccc(-n2nc3c(c2NC(=O)c2ccc4c(c2)OCO4)CSC3)c(C)c1` stands 36% (active).

`Cc1ccc(S(=O)(=O)N(CC(=O)N/N=C/c2ccc(F)cc2)c2cccc3cccnc23)cc1`: the inhibition was 9.5% (inactive). Regarding `COc1ccc(OC)c(S(=O)(=O)Nc2ccccc2F)c1`, the inhibition is -16.7% (inactive).

As to `Cc1cccc(NC(=O)c2ccc(OCC(=O)NCc3ccccc3)cc2)c1C`, the inhibition is 12.8% (inactive). Turning to `CC(C)(C)c1ccc(C(=O)CSc2ncn[nH]2)cc1`, the inhibition is -29.2% (inactive). For `Cn1c(CO)cnc1SCc1ccccc1`, the inhibition was -4.6% (inactive). For `COc1ccc(C(=O)NC(=S)Nc2ccccc2N2CCN(S(C)(=O)=O)CC2)cc1OC`, the inhibition is -15.4% (inactive).

Regarding `Fc1ccc(CNc2nc3ccccc3n3nnnc23)cc1`, the inhibition is -20.9% (inactive). Turning to `Cn1cnc([N+](=O)[O-])c1Sc1ccccc1`, the inhibition is 7% (inactive). Take `CCCOc1ccccc1C1CC(=O)Nc2cc3c(cc21)OCO3` (stereo unspecified): the inhibition is -2.7% (inactive). Under `C=CCn1c(COc2ccccc2C)nnc1SCC(=O)O` stands -19.2% (inactive).

For the compound `O=C(/C=C/Sc1ncn[nH]1)c1ccc(Cl)cc1`, the inhibition was 47.7% (active). `Cc1ccc(N)cc1-n1c(C)ccc1C`: the inhibition was 4.3% (inactive).

Turning to `Cc1c(C(=O)CN2CCOCC2)[nH]c2ccccc12`, the inhibition is -7.9% (inactive). Next, `O=C(CSc1nnc(Cn2cnc3ccccc32)o1)c1ccccc1`: 98.8% (active); `O=S1(=O)C=C(SCCN2CCCC2)c2ccccc21`: -1.4% (inactive); `Cc1ccc(C(c2nnnn2CS(=O)(=O)c2ccc(C)cc2)N2CCC(C)CC2)cc1` (stereo unspecified): -0.3% (inactive). Next, `CC(CC(=O)Nc1cc(C(F)(F)F)ccc1Cl)c1ccccc1` (stereo unspecified): -2.6% (inactive). With `Cc1cccc(NC(=O)c2ccccc2NC(=O)C(C)(C)C)n1`, the inhibition was -6.8% (inactive). For `CC(C)CNS(=O)(=O)c1ccc(OCC(=O)Nc2ccc3c(c2)OCO3)c(Cl)c1`, the inhibition is -10.8% (inactive).

As to `COc1ccc(OCC(=O)N2CCN(C(=O)c3cccs3)CC2)cc1`, the inhibition is 42.9% (active). For `COC(=O)C(NC(=O)c1ccc(OC)cc1)(Nc1ncc(S(=O)(=O)c2ccc([N+](=O)[O-])cc2)s1)C(F)(F)F` (stereo unspecified), the inhibition is 10.1% (inactive).

Regarding `C=CCN1C(=O)C(Cc2cccc(Cl)c2)S/C1=N/N=C/c1ccco1` (stereo unspecified), the inhibition was 6.5% (inactive). On to `CCN(CC)C(=O)CSc1nc2ccccc2o1`, for which the inhibition was -3.4% (inactive). Under `Cc1cccc(NC(=O)CSc2nnc(CCCCCNC(=O)OC(C)(C)C)o2)c1C` stands 55.4% (active). As for `CC1(C)CC(=O)C=C(NCCCNC2CCCCC2)C1`, the inhibition was 0% (inactive). Take `COC(=O)Nc1sc2nc(C)cc(C)c2c1-n1cccc1`: the inhibition was 8.1% (inactive). Take `O=C(CNC(=O)c1cc2c(s1)CCC2)Nc1ccccc1Br`: the inhibition was -43.6% (inactive).

In the case of `CCCCC(=O)N/N=C(\C)CC(=O)Nc1cc(Cl)ccc1OC`, the inhibition was -3.2% (inactive). Next, `CN(C)c1ccnc(Oc2ccc(F)cc2)c1C#N`: -4.4% (inactive); `Cc1nc(C)c(C(=O)N(c2ccc(C)c(C)c2)C(C(=O)NCc2ccco2)c2ccccc2)s1` (stereo unspecified): -3.5% (inactive). Next, `Cc1ccc(C(=O)c2c(NC(=O)c3ccncc3)sc3c2CCCC3)cc1`: 2.2% (inactive); `CSCCC(C(=O)NC1=NCCS1)N1C(=O)c2ccccc2C1=O` (stereo unspecified): -15.1% (inactive); `C=CCn1c(COc2ccccc2)nnc1SCC(=O)NCC(=O)OCC`: -6.1% (inactive). Under `CCC(C)NC(=O)C1CCCN(C(=O)NC2CCCCC2)C1` (stereo unspecified) stands -6.5% (inactive); under `O=[N+]([O-])c1ccccc1OCCCCN1CCCCC1`, 1.7% (inactive); under `CC1CCCCC1NC(=O)C1CCCN1S(=O)(=O)c1cccc2nsnc12` (stereo unspecified), -27% (inactive).

Turning to `COc1ccc(/C=N/Nc2nc3ccccc3o2)cc1OC`, the inhibition was 45.9% (active). Turning to `c1ccc(C(c2ccccc2)N2CCN(Cc3nnnn3C3CCCCC3)CC2)cc1`, the inhibition was 10.8% (inactive).

As for `N#C/C(=C/c1ccc(Cl)cc1)NC(=O)c1ccccc1`, the inhibition was 0.7% (inactive). With `CC(C)(C)NC(=O)COc1ccc(CNc2ccc3[nH]c(=O)[nH]c3c2)cc1`, the inhibition is 6.7% (inactive). As for `Cc1nnc(SCC(=O)N/N=C/c2cn(-c3ccccc3)nc2-c2ccc(F)cc2)n1-c1ccccc1`, the inhibition is 16.3% (inactive). Turning to `CC(C)(C)NS(=O)(=O)CC12CCC(CC1=O)C2(C)C` (stereo unspecified), the inhibition is 12.7% (inactive).

As for `Cn1c(C(=O)OC(C(=O)NC2CCCCC2)c2ccccn2)cc2sccc21` (stereo unspecified), the inhibition is -1.9% (inactive). On to `COc1cc(OC)cc(C(=O)NC2CCN(C(=O)N3c4ccccc4Sc4ccccc43)CC2)c1`, for which the inhibition was -1.1% (inactive). With `Cc1cc(C)n(C(=O)CCNC(=O)c2ccccc2Cl)n1`, the inhibition was 0.3% (inactive). `O=C(CSc1nnc(-c2c[nH]c3ccccc23)o1)c1ccccc1`: the inhibition was 11.5% (inactive). For the compound `O=C(Nc1nnc(SCc2c(Cl)cccc2Cl)s1)C1CCCO1` (stereo unspecified), the inhibition was 6.6% (inactive). With `Cc1[nH]nc(-c2ccc(OCc3cnn(-c4ccccc4)c3)cc2O)c1Oc1ccc(Cl)cc1`, the inhibition is -4.6% (inactive). Regarding `c1ccc(COc2ccccc2CNCc2cccnc2)cc1`, the inhibition is -12.3% (inactive). Turning to `Cc1ccc(S(=O)(=O)c2c(COC(=O)c3cccc(Cl)c3)c(-c3ccccc3)nn2C)cc1`, the inhibition is -7.8% (inactive).

`COc1ccc(F)cc1S(=O)(=O)Nc1ccc2c(c1)OCO2`: the inhibition is -3.1% (inactive). For `O=C(Oc1ccc([N+](=O)[O-])cc1)c1ccc2ccccc2n1`, the inhibition is 1.7% (inactive).

On to `O=C(Nc1ccccc1-c1nnn(CC(=O)N2CCCc3ccccc32)n1)c1cccc(Cl)c1`, for which the inhibition was 9.4% (inactive). `COc1ccc(NC(=O)/C(Cl)=C(/Cl)S(=O)Cc2ccc(C)cc2)cn1` (stereo unspecified): the inhibition was 81.8% (active). Consider `CCOC(=O)CNC(=O)CSc1nc2cccnc2n1CC`, for which the inhibition is -2.1% (inactive). On to `Cc1occc1C(=O)NNC(=S)NCC(C)C`, for which the inhibition was -8.5% (inactive). Regarding `CCCc1ccc(-c2c(C)sc(NC(=O)c3ccnn3C)c2C#N)cc1`, the inhibition is 3.3% (inactive). For the compound `CNC(=S)NNC(=O)c1sccc1OCc1ccccc1`, the inhibition is -4% (inactive). For `O=C(NC1CCN(C(=S)NCc2ccco2)CC1)c1ccc(F)cc1`, the inhibition was -2.5% (inactive).

Take `COc1ccc(C2CC(c3cccs3)=Nc3ccccc3S2)cc1OC` (stereo unspecified): the inhibition is -4% (inactive). In the case of `Cc1cc(C)cc(N(C(C)C(=O)Nc2c(C)n(C)n(-c3ccccc3)c2=O)S(C)(=O)=O)c1` (stereo unspecified), the inhibition is 47.4% (active). Regarding `COc1ccc(C(=O)NN(C)c2nc(-c3ccccc3)cc(C)c2S(C)(=O)=O)cc1`, the inhibition is -10.1% (inactive). In the case of `Nc1nc(Br)c2ccccc2c1-c1ccc(F)cc1`, the inhibition was -12.8% (inactive). Turning to `CCOC(=O)c1c(NC(C)=O)sc2c(O)c(Br)ccc12`, the inhibition was -8% (inactive). Under `Cc1[nH]c(=O)c(C(=O)/C=C/c2ccccc2)c2c1CCCC2` stands -9.9% (inactive); under `CCOCC(=O)Nc1sc2c(c1C(=O)OCC)CCCC2`, 31.1% (active); under `Cc1nn(C)c(Oc2ccc(Cl)cc2)c1C=O`, -7.4% (inactive).

As to `O=S(=O)(/N=C(/Nc1ccccn1)c1ccccc1)c1ccc(Cl)cc1`, the inhibition is -20.6% (inactive).

For the compound `Cc1ccccc1N1CCN(CCCOc2ccc3c(C)cc(=O)oc3c2)CC1`, the inhibition is -2.5% (inactive).

With `c1cncc(-c2nnc3n2C2(CCCCC2)Cc2ccccc2-3)c1`, the inhibition was -4.9% (inactive). For `CCc1ccccc1NC(=O)CSc1nnc([C@@H](NC(=O)OC(C)(C)C)C(C)CC)o1` (stereo partly specified), the inhibition was -19.4% (inactive). Turning to `Cc1cccc(C(=O)Nc2ccccc2N2CCN(c3ccc(F)cc3)CC2)c1`, the inhibition is 4.6% (inactive).

In the case of `COc1ccccc1OCc1nc2ccccc2s1`, the inhibition was 9.7% (inactive).
